Experimental data reported in publication PMC5540273 (PLoS ONE, 2017).

Tests used:
Settings in all cases: concentration: 1 μM, replicates: in singlicate; n = 1
BRSK1 = tested on: BRSK1
BRSK2 = tested on: BRSK2
BTK = tested on: BTK
BUB1 = tested on: BUB1
CAMK1B = tested on: CAMK1B
CAMK1D = tested on: CAMK1D
CAMK1G = tested on: CAMK1G
CAMK1 = tested on: CAMK1
CAMK2A = tested on: CAMK2A
CAMK2B = tested on: CAMK2B
CAMK2D = tested on: CAMK2D
CAMK2G = tested on: CAMK2G
CAMK4 = tested on: CAMK4
CAMKK1 = tested on: CAMKK1
CAMKK2 = tested on: CAMKK2
CASK = tested on: CASK
CDC2L1 = tested on: T1, CDC2L1
T1 construct: gene CDK11B

CDC2L2 = tested on: CDC2L2
CDC2L5 = tested on: T2, CDC2L5
T2 construct: gene CDK13

CDK11 = tested on: T3, CDK11
T3 construct: gene CDK19
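Also: KINOMEscan kinase panel screen.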

| SMILES | %Inh (BRSK1) [%] | %Inh (BRSK2) [%] | %Inh (BTK) [%] | %Inh (BUB1) [%] | %Inh (CAMK1B) [%] | %Inh (CAMK1D) [%] | %Inh (CAMK1G) [%] | %Inh (CAMK1) [%] | %Inh (CAMK2A) [%] | %Inh (CAMK2B) [%] | %Inh (CAMK2D) [%] | %Inh (CAMK2G) [%] | %Inh (CAMK4) [%] | %Inh (CAMKK1) [%] | %Inh (CAMKK2) [%] | %Inh (CASK) [%] | %Inh (CDC2L1) [%] | %Inh (CDC2L2) [%] | %Inh (CDC2L5) [%] | %Inh (CDK11) [%] |
| --- | --- | --- | --- | --- | --- | --- | --- | --- | --- | --- | --- | --- | --- | --- | --- | --- | --- | --- | --- | --- |
| COc1ccc(-c2oc3ncnc(N)c3c2-c2ccc(OC)cc2)cc1 [SB-589132] | 12 | 0 | 54 | 64 | 13 | 7 | 0 | 19 | 0 | 0 | 3 | 2 | 13 | 0 | 0 | 0 | 0 | 0 | 0 | 11 |
| Fc1cccc(COc2ccc(Nc3ncnc4nn5ccccc5c34)cc2Cl)c1 [GW689066] | 0 | 0 | 15 | 49 | 15 | 21 | 0 | 19 | 0 | 0 | 0 | 10 | 0 | 5 | 0 | 0 | 0 | 0 | 0 | 2 |
| CS(=O)(=O)CCNCc1ccc(-c2ccc3ncnc(Nc4ccc(OCc5ccccc5)c(Cl)c4)c3c2)o1.Cl [GW574783] | 1 | 0 | 0 | 26 | 0 | 4 | 27 | 14 | 0 | 0 | 4 | 11 | 0 | 0 | 0 | 3 | 0 | 0 | 0 | 15 |
| O=c1cc(N2CCOCC2)nc2n(Cc3cccc(Cl)c3)ccn12 [GSK2296823] | 25 | 0 | 0 | 18 | 22 | 22 | 0 | 0 | 0 | 0 | 0 | 3 | 0 | 17 | 0 | 3 | 0 | 6 | 0 | 0 |
| Cl.Cn1ccc(-c2cccc(Nc3ccnc4cc(-c5nccs5)ccc34)c2)n1 [GW525701] | 0 | 38 | 0 | 62 | 3 | 3 | 38 | 0 | 0 | 0 | 26 | 21 | 0 | 25 | 20 | 2 | 0 | 0 | 0 | 3 |
| Nc1n[nH]c2nnc(-c3ccccc3)cc12 [SB-517389] | 0 | 0 | 0 | 0 | 38 | 28 | 0 | 15 | 0 | 0 | 2 | 0 | 0 | 0 | 0 | 18 | 0 | 0 | 0 | 0 |
| COc1ccc(NC(=O)Nc2ccc(C)c(-c3ccc(C(=O)Nc4ccncc4)cc3)c2)cc1 [GSK1398475] | 0 | 0 | 0 | 28 | 1 | 3 | 0 | 4 | 0 | 0 | 0 | 22 | 0 | 3 | 20 | 0 | 0 | 34 | 0 | 4 |
| C[C@@H]1CCN(C(=O)CO)C[C@@H]1N(C)c1ncnc2[nH]ccc12 | 13 | 0 | 0 | 0 | 29 | 0 | 0 | 0 | 0 | 0 | 0 | 13 | 20 | 4 | 11 | 0 | 0 | 0 | 0 | 6 |
| Cc1ccc(NC(=O)c2cccc(C#N)c2)cc1-c1ccc(C(=O)Nc2ccncc2)cc1 [GSK1398463] | 15 | 0 | 0 | 27 | 0 | 42 | 67 | 49 | 7 | 6 | 49 | 26 | 0 | 15 | 2 | 7 | 0 | 14 | 0 | 5 |
| Fc1ccc(Nc2nccc(-c3c(-c4ccc(Cl)cc4)nn4ncccc34)n2)cc1F [GW829058] | 0 | 4 | 75 | 35 | 13 | 32 | 0 | 22 | 16 | 18 | 0 | 2 | 0 | 2 | 5 | 26 | 6 | 11 | 30 | 18 |
| O=C(Nc1ccccc1F)NC1CCN(c2ccnc(Nc3ccc(F)cc3)n2)C1 (stereo not drawn) [GSK1379722] | 17 | 0 | 12 | 44 | 0 | 0 | 0 | 0 | 0 | 0 | 0 | 12 | 0 | 0 | 3 | 17 | 0 | 0 | 0 | 19 |
| O=C(NCCCN1CCCC1=O)c1cnc(NCc2cc(Cl)ccc2Cl)nc1NC1CCNCC1 | 6 | 0 | 0 | 0 | 21 | 6 | 0 | 0 | 0 | 0 | 0 | 0 | 0 | 4 | 1 | 78 | 0 | 0 | 0 | 4 |
| Cc1ccc(O)cc1Nc1cc(C(F)(F)F)nc2ccc(-c3ccncc3)cc12 [GW630823] | 3 | 0 | 0 | 0 | 0 | 14 | 1 | 8 | 20 | 2 | 2 | 16 | 0 | 11 | 16 | 1 | 17 | 0 | 0 | 0 |
| CCc1nc(-c2cccc(N(C)S(=O)(=O)c3ccccc3)c2)c(-c2ccnc(Nc3ccc(N4CCN(C(C)=O)CC4)nc3)n2)s1 [GSK1645895] | 0 | 0 | 0 | 0 | 27 | 29 | 16 | 45 | 0 | 0 | 24 | 37 | 0 | 30 | 32 | 5 | 11 | 16 | 0 | 6 |
| Cl.c1ccc(Cn2ccc3cc(Nc4ncnc5ccccc45)ccc32)cc1 [GW275568] | 0 | 20 | 0 | 0 | 34 | 27 | 8 | 24 | 9 | 0 | 24 | 27 | 0 | 16 | 29 | 17 | 23 | 28 | 0 | 19 |
| Nc1nc(-c2ccc3c(N)n[nH]c3c2)cc(N2CCCCC2)n1 [GSK2228768] | 5 | 0 | 0 | 21 | 8 | 5 | 0 | 13 | 0 | 0 | 0 | 25 | 0 | 0 | 6 | 15 | 0 | 0 | 0 | 0 |
| CC(=O)Nc1n[nH]c2ncc(-c3ccccc3)cc12 [SB-548492] | 21 | 0 | 0 | 0 | 0 | 18 | 0 | 35 | 4 | 0 | 0 | 17 | 0 | 0 | 4 | 0 | 0 | 14 | 21 | 0 |
| CN1c2ccc(-c3ccc(C(=O)NCCO)cc3)cc2-c2[nH]ncc2S1(=O)=O | 0 | 15 | 6 | 0 | 23 | 45 | 0 | 49 | 67 | 66 | 24 | 21 | 0 | 22 | 37 | 48 | 0 | 0 | 2 | 11 |
| COC(=O)c1cccc(NC(=O)NCCNc2ccnc(Nc3ccc(F)cc3)n2)c1 [GSK1379883] | 0 | 0 | 0 | 10 | 2 | 21 | 0 | 27 | 0 | 0 | 0 | 17 | 0 | 11 | 6 | 0 | 0 | 20 | 0 | 16 |
| CCCc1ccc(S(=O)(=O)NC2CCN(c3ccnc(Nc4ccc(OC)cc4)n3)C2)cc1 (stereo not drawn) [GSK1379737] | 0 | 0 | 0 | 47 | 0 | 11 | 0 | 5 | 0 | 0 | 4 | 4 | 0 | 0 | 0 | 22 | 0 | 0 | 0 | 17 |
| Nc1nc(-c2ccccn2)c(-c2ccnc3ccccc23)s1 [GW548057] | 0 | 0 | 8 | 39 | 33 | 8 | 0 | 4 | 1 | 0 | 6 | 20 | 0 | 13 | 21 | 26 | 0 | 11 | 0 | 10 |
